Reference: PubChem BioAssay AID602340 (Broad Institute, 2012)
The campaign covered roughly 330,000 compounds. About 2,600 (0.79%) were called active.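 The calls were made as follows: active = mean ATP rescue above about 67%, or every replicate alone reaching that limit (limit read from the data, passing the limit was not always enough); inconclusive = no clear call, values can overlap the other calls; inactive = mean under the limit and some replicate under it.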 Many of the other results were omitted from the sample, so actives are more common in it than they were.

test: protection of differentiated C2C12 cells from simvastatin – single point, plate reader, primary screen (AID 602340); details: C2C12 myotubes + simvastatin, ATP luminescence, 48 h; at 7.49 µM; stronger effect = higher value; scaled: DMSO 0, geranylgeraniol control 100;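 also: myotubes were challenged with 10 µM simvastatin during compound exposure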

Row | Compound | rescue of ATP level
1 | CCOC(=O)c1cc2sccc2n1Cc1ccc(C#N)cc1 | 29.8% (inactive)
2 | OCc1ccc(OCCCOc2cccc3cccnc23)cc1 | 7.29% (inactive)
3 | CC1(C(=O)NCc2ccc3c(c2)OCO3)CCN1CCc1ccccc1 (configuration not stated) | 34.5% (inactive)
4 | COc1cc(=O)[nH]c(=O)n1C(=O)Cc1ccccc1 | 89.8% (active)
5 | CCOC(=O)c1c(-c2ccc(C)cc2C)csc1NC(=O)CSc1nnnn1C | 8.4% (inactive)
6 | O=C(Nc1ccccc1F)N[C@@H]1CC[C@H](CCNC(=O)C2CC2)O[C@@H]1CO | 3.31% (inactive)
7 | C[C@H]1CN([C@@H](C)CO)S(=O)(=O)c2ccc(C#Cc3ccccc3F)cc2O[C@@H]1CN(C)C(=O)c1ccc2c(c1)OCO2 | -14.8% (inactive)
8 | COc1ccc(C(=O)NC(=S)Nc2ccccc2N2CCN(S(C)(=O)=O)CC2)cc1OC | 103% (active)
9 | O=C(c1cc(-c2ccc(F)cc2)on1)N1CCN(c2ccc(F)cc2)CC1 | -7.85% (inactive)
10 | CC(C)C#Cc1ccc2c(c1)O[C@@H](CN(C)C(=O)CN(C)C)[C@@H](C)CN([C@H](C)CO)S2(=O)=O | -17.5% (inactive)
11 | CCCNC(=O)C[C@H]1CC[C@H]2[C@@H](COC[C@H](O)CN2C(=O)Nc2c(C)noc2C)O1 | 5.16% (inactive)
12 | O=C(O)c1ccccc1NC(=S)NC(NC(=O)c1ccccc1[N+](=O)[O-])C(Cl)(Cl)Cl (configuration not stated) | 108% (active)
13 | COc1ccc(NC(=O)CNC(=O)Cc2ccccc2)cc1OC | -3.67% (inactive)
14 | Cc1ccc(S(=O)(=O)NCCC(=O)Nc2ccc(C)c(Cl)c2)cc1C | 1.52% (inactive)
15 | C[C@@H]1CN([C@H](C)CO)S(=O)(=O)c2ccc(C#C[C@@H](C)O)cc2O[C@H]1CN(C)CC1CC1 | -38.8% (inactive)
16 | O=C(CN1CCN(c2nc(-c3ccccc3)cs2)CC1)NCc1ccc2c(c1)OCO2 | 124% (active)
17 | C[C@@H](NC(=O)C[C@@H]1CC[C@H](NC(=O)Cc2ccccn2)[C@H](CO)O1)c1ccccc1 | 4.66% (inactive)
18 | COCCN1C(=O)N[C@@H](c2ccccc2)C(C(=O)OC)=C1C | -10.8% (inactive)
19 | COCCn1c(CN(Cc2ccccc2)Cc2ccccc2)nc2c1c(=O)n(C)c(=O)n2C | 30.5% (inactive)
20 | O=C(C[C@H]1CC[C@@H]2NC[C@H](O)COC[C@H]2O1)NCCN1CCCCC1 | -1.01% (inactive)
21 | COc1ccc(O)c(/C=N/N=C/c2cccc([N+](=O)[O-])c2)c1 | 9.95% (inactive)
22 | COc1ccc2nc(N3CCN(C(=O)c4ccc([N+](=O)[O-])o4)CC3)sc2c1 | 73.2% (active)
23 | Cn1c(N)c(C(=O)COC(=O)COc2ccc(Cl)cc2)c(=O)n(C)c1=O | 9.73% (inactive)
24 | C=CCN(C(=O)Nc1ccc2c(c1)nc(C)n2C)c1ccccc1 | -0.158% (inactive)

Row | Compound | rescue of ATP level
25 | O=c1c2c(nc3n1CCCCC3)sc1c(O)cccc12 | 6.49% (inactive)
26 | CC(C)NC(=O)N(C)C[C@@H]1Oc2ncc(-c3ccc(C(=O)N(C)C)cc3)cc2C(=O)N([C@H](C)CO)C[C@H]1C | -0.478% (inactive)
27 | CCOC(=O)c1ccn(-c2nc(-c3ccco3)cc(C(F)(F)F)n2)n1 | 122% (active)
28 | C[C@H]1CCCCO[C@H](CN(C)C(=O)Nc2ccccc2)[C@@H](C)CN([C@@H](C)CO)C(=O)c2cc(NC(=O)Nc3ccc4c(c3)OCO4)ccc2O1 | -0.0505% (inactive)
29 | COc1cccc(C(=O)Nc2ccc3c(c2)OC[C@H](C)N(C(C)=O)C[C@@H](C)[C@@H](OC)CN(C)C3=O)c1 | 5.61% (inactive)
30 | CC=Cc1ccc2n(c1=O)C[C@H]1[C@H](CO)[C@@H](C(=O)NC3CCCC3)N(Cc3cccnc3)[C@@H]21 (mixture of isomers) | -41.8% (inactive)
31 | Cc1ccc2nc(N3CCN(C(=O)c4ccco4)CC3)sc2c1 | 0.517% (inactive)
32 | CC(C)NC(=O)NC(=O)COC(=O)c1ccc(NC(=O)CC#N)cc1 | 113% (active)
33 | COCC(=O)Nc1ccc2c(c1)OC[C@H](C)N(C(=O)Cc1ccccn1)C[C@H](C)[C@@H](OC)CN(C)C2=O | 9.72% (inactive)
34 | CCCCOC(=O)Nc1sc2nc(C)cc(C)c2c1-n1cccc1 | 66.9% (active)
35 | COc1cccc(C(=O)n2ccc(-c3cccs3)n2)c1 | 132% (active)
36 | Cc1[nH]c2ccc(S(N)(=O)=O)cc2c1C | 6.68% (inactive)
37 | Cn1c(=O)c2c(nc(CN3CCOCC3)n2Cc2ccccc2)n(C)c1=O | 2.6% (inactive)
38 | Cc1cc(NCc2ccco2)n2c(nc3ccccc32)c1C#N | -35.7% (inactive)
39 | CCS(=O)(=O)Nc1ccc2c(c1)C(=O)N(C)[C@@H]1CC[C@H](CC(=O)N[C@H]3CCN(Cc4ccccc4)C3)O[C@@H]1CO2 | 10.9% (inactive)
40 | O=C(CCl)NNc1nc(-c2ccccc2)c2cc(Cl)ccc2n1 | 16.4% (inactive)
41 | COc1cc(OC)c(C(=O)N2CCCC2)cc1OC | -3.44% (inactive)
42 | CCCNC(=O)C[C@H]1C[C@@H]2c3cc(NC(=O)C4CCOCC4)ccc3O[C@@H]2[C@@H](CO)O1 | -1.71% (inactive)
43 | COc1ccc(C2=NN(C(=O)CSc3nc(=O)n4ccc(C)cc4n3)C(c3ccc(C)cc3)C2)cc1 (configuration not stated) | 34.4% (inactive)
44 | C[C@@H]1CN([C@H](C)CO)C(=O)c2cc(NC(=O)Cc3cn(C)c4ccccc34)ccc2O[C@@H]1CN(C)S(=O)(=O)c1cccs1 | 34.2% (inactive)
45 | COc1ccc(OC)c(-c2csc(-c3cccs3)n2)c1 | -1.11% (inactive)
46 | CO[C@H]1CN(C)C(=O)c2cc(NC(=O)C3CCOCC3)ccc2OC[C@@H](C)N(Cc2cccnc2)C[C@@H]1C | 11.4% (inactive)
47 | COc1ccc(-c2cc(C(=O)Nc3ccccc3O)c3ccccc3n2)cc1 | 14.3% (inactive)
48 | CC(=NNC(=O)c1ccc2nc[nH]c2c1)c1ccc(Br)cc1 | -6.54% (inactive)

Row | Compound | rescue of ATP level
49 | Cc1ccc(-c2csc(NC(=O)c3cccs3)n2)cc1 | 112% (active)
50 | CN1C(=O)c2cc(NS(C)(=O)=O)ccc2OC[C@H]2O[C@H](CC(=O)NCc3ccccc3)CC[C@H]21 | -11.2% (inactive)
51 | OCCNc1nc(Nc2ccc(Cl)c(Cl)c2)nc2ccccc12 | -27.5% (inactive)
52 | COC(=O)Nc1sc2nc(C)cc(C)c2c1-n1cccc1 | -7.59% (inactive)
53 | O=C(c1ccc2c(c1)C(=O)N(c1ccc(Cl)cc1)C2=O)N1CCN(c2ccccn2)CC1 | 135% (active)
54 | Cn1c(SCC(=O)Nc2ccc(Cl)cc2)nc(O)cc1=O | 21.6% (inactive)
55 | C[C@H](CO)N1C[C@H](C)[C@@H](CN(C)C(=O)Nc2ccccc2)Oc2ccc(N(C)C)cc2C1=O | 4.49% (inactive)
56 | C[C@H](CO)N1C[C@H](C)[C@H](CN(C)Cc2ccncc2)Oc2ccc(NS(=O)(=O)c3cn(C)cn3)cc2C1=O | -11.2% (inactive)
57 | COCC(=O)N(C[C@H]1N[C@H](CO)[C@H]1c1ccc(C2=CCCCC2)cc1)C(C)C | -22.7% (inactive)
58 | CNC[C@H]1Oc2cc(C#CCOC)ccc2S(=O)(=O)N([C@@H](C)CO)C[C@H]1C | -7.75% (inactive)
59 | CCCNC(=O)N1[C@H](CNC(C)=O)[C@@H](c2ccc(C3=CCCC3)cc2)[C@@H]1CO | 17.7% (inactive)
60 | Cc1cc(NC(=O)c2cc(-c3cccs3)on2)nn1Cc1ccc(Cl)cc1 | 143% (active)
61 | CC1(C)Cc2cccc(OCC(=O)Nc3nccs3)c2O1 | 0.639% (inactive)
62 | CC(C)(C)c1cc(C(=O)NCc2cccnc2)ccn1 | -8.85% (inactive)
63 | CO[C@H]1CN(C)C(=O)c2cc(NC(=O)c3ccc4c(c3)OCO4)ccc2OC[C@@H](C)N(CCC(F)(F)F)C[C@H]1C | 6.03% (inactive)
64 | CC(C)NC(=O)Nc1ccc2c(c1)C(=O)N([C@@H](C)CO)C[C@@H](C)[C@H](CN(C)Cc1ccc(C(=O)O)cc1)O2 | 6.31% (inactive)
65 | O=C(CCC1CCCN(C(=O)c2ccc(F)c(F)c2)C1)N1CCN(c2ccccn2)CC1 (configuration not stated) | -0.349% (inactive)
66 | O=C(NCCc1ccccc1)C1CC1 | 7.36% (inactive)
67 | COc1ccc(CN(C)C[C@H]2OCc3cn(nn3)CCCC(=O)N([C@@H](C)CO)C[C@@H]2C)cc1 | 11.6% (inactive)
68 | CC1(C)Cc2c(C#N)c(SCc3nc4ccccc4[nH]3)nc(N3CCOCC3)c2CO1 | -43.7% (inactive)
69 | COc1ccc(NC(=O)CCCC(=O)c2ccccc2)cc1 | 4.33% (inactive)
70 | Cc1ccc(-c2csc(-c3c[nH]c4ccccc34)n2)cc1 | 102% (active)
71 | COc1ccccc1CNC(=O)C1CCN(c2nc3ccccc3o2)CC1 | 15.8% (inactive)
72 | COc1ccc(/C(C)=N/NC(=O)c2ccc3nc[nH]c3c2)cc1 | -52.1% (inactive)
